Inconclusive results are not listed. Calls of active or inactive are those of the source. Calls come from the whole dose curve; as a rule, active = well fitted cell-killing curve with a large enough effect; inconclusive = small, poorly fitted or top-dose-only effect, or effect the other way; inactive = flat fitted curve, though single readings scatter.
% is set by controls: 0 for no effect and ±100 for the full control effect; potency is the fitted concentration of half-maximal effect.

The first experiment deals with HeLa. As to the kind of experiment: Primary qHTS to identify gynecologic anti-cancer compounds using libraries of approved drugs and bioactive compounds (AID 1345084). Note: nearly all actives have a fitted effect of over 55% in size. As to conditions: Gynecologic cancer cell panel viability, ATPlite luminescence, 48 h; series mostly up to 57.5 µM; activity change, negative = cytotoxicity: at the top concentration. Summed up: (§1)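 48 h compound exposure at 37 C, 5% CO2; five-point qHTS. ATPlite luminescence readout of cell ATP.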
For orientation: qHTS replaces the single test concentration by a dilution series.
Take `Cc1cc(Nc2nc(N[C@@H](C)c3ccc(F)cc3)c(C#N)cc2F)n[nH]1`: the Potency was 5.62 µM (active).
On to `Cc1nc(Nc2n[nH]c3c2CN(C(=O)N[C@H](CN(C)C)c2ccccc2)C3(C)C)c2sccc2n1`, for which the Potency was 8.91 µM (active).
The same measure, in the same setting: under `Cc1[nH]nc2ccc(-c3cncc(OC[C@@H](N)Cc4ccccc4)c3)cc12` stands 2.24 µM (active).
Consider `Cn1cc(-c2ccncc2)c(-c2ccc(OCc3ccc4ccccc4n3)cc2)n1`, for which the “activity change, negative = cytotoxicity” value is -6.81% (inactive).
On to `C=CC(=O)Nc1cccc(Oc2nc(Nc3ccc(N4CCN(C)CC4)cc3)ncc2Cl)c1`, for which the Potency was 7.94 µM (active).
Still for that read-out and setting: under `COc1ccc(OC)c(-c2nnc3ccc(-c4ccc(OC)c(O[C@@H]5CCOC5)c4)nn23)c1` stands 22.4 µM (active).
On to `CC1(C)CC(=O)c2c(C(F)(F)F)nn(-c3ccc(C(N)=O)c(NC4CCC(OC(=O)CN)CC4)c3)c2C1` (configuration not stated), for which the “activity change, negative = cytotoxicity” value is -8.64% (inactive).
For the molecule `CNC(=O)CN1CCC(Oc2cc3c(Nc4cccc(Cl)c4F)ncnc3cc2OC)CC1`, the “activity change, negative = cytotoxicity” value is -14.9% (inactive).
Same read-out and setting: under `CC(C)c1cc(-c2n[nH]c(=O)n2-c2ccc3c(ccn3C)c2)c(O)cc1O` stands -22.4% (inactive).
Consider `CCS(=O)(=O)c1cccc(-c2cc(C(=O)NC3CCN(C)CC3)c(C)c3[nH]c4ncc(C)cc4c23)c1`, for which the Potency was 1.58 µM (active).
As for `C[C@@H]1COC(Nc2ccc3ncnc(Nc4ccc(OCc5nccs5)c(Cl)c4)c3c2)=N1`, the “activity change, negative = cytotoxicity” value was -18.3% (inactive).
Consider `O=C(Cc1ccc(-c2ccc(OCCN3CCOCC3)cc2)cn1)NCc1ccccc1`, for which the Potency was 1.58 µM (active).
Still for that read-out and setting: under `CS(=O)(=O)N1CCN(Cc2cc3nc(-c4cccc5[nH]ncc45)nc(N4CCOCC4)c3s2)CC1` stands 3.55 µM (active).

The subject of another experiment is Hek293T. The experiment is described as above. The conditions noted are these: Gynecologic cancer cell panel viability, ATPlite luminescence, 48 h, control line for the selectivity index; series mostly up to 57.5 µM; activity change, negative = cytotoxicity: at the top concentration. In outline:
as §1
For orientation: Cellular ATP, detected with luciferase, serves as a proxy for viable cell number.
Take `COC(=O)Nc1ccc(-c2nc(N3CCOCC3)c3cnn(C4CCN(Cc5cccnc5)CC4)c3n2)cc1`: the Potency is 2.24 µM (active).
For the molecule `C=CC(=O)Nc1cc2c(Nc3ccc(F)c(Cl)c3)ncnc2cc1OCCCN1CCOCC1`, the “activity change, negative = cytotoxicity” value was -2.32% (inactive).
Take `CC(C)(O)c1cc2nc(-c3cnc(N)nc3)nc(N3CCOCC3)c2s1`: the Potency was 2 µM (active).
On to `COc1cc(C)c(Sc2cnc(NC(=O)c3ccc(CNC(C)C(C)C)cc3)s2)cc1C(=O)N1CCN(C(C)=O)CC1` (configuration not stated), for which the “activity change, negative = cytotoxicity” value is -25.7% (inactive).
Consider `Nc1ncnc2c1c(-c1cnc3[nH]ccc3c1)nn2C1CCCC1`, for which the Potency is 7.94 µM (active).
With `CCOC(=O)C1=C(C)NC2=C(C(=O)CC(C)(C)C2)C1c1ccc(-c2ccccc2)cc1` (configuration not stated), the Potency is 28.2 µM (active).
For the molecule `Fc1cc(-c2cccc3ncc(-c4cnn(C5CCNCC5)c4)nc23)cc(F)c1CN1CCOCC1`, the “activity change, negative = cytotoxicity” value is -2.4% (inactive).
Same read-out and setting: under `COC(=O)C1=C(C)NC(C)=C(C(=O)OCCN2CCN(C(c3ccccc3)c3ccccc3)CC2)C1c1cccc([N+](=O)[O-])c1` (configuration not stated) stands -44.7% (inactive); under `COc1cc2c(Nc3ccc(NC(=O)c4ccccc4)cc3)ncnc2cc1OCCCN1CCOCC1`, 0.82% (inactive).
For the molecule `CN1CCN(Cc2ccc(NC(=O)Nc3ccc(Oc4cc(NC(=O)C5CC5)ncn4)cc3)cc2C(F)(F)F)CC1`, the Potency is 1.41 µM (active).
On the same count and under the same terms, under `COc1cc2c(Oc3ccc(NC(=O)C4(C(=O)Nc5ccc(F)cc5)CC4)cc3F)ccnc2cc1OCCCN1CCOCC1` stands 7.94 µM (active); under `Cc1nc(Nc2n[nH]c3c2CN(C(=O)N[C@H](CN(C)C)c2ccccc2)C3(C)C)c2sccc2n1`, 3.55 µM (active).
`Cc1[nH]nc2ccc(-c3cncc(OC[C@@H](N)Cc4ccccc4)c3)cc12`: the Potency is 1.78 µM (active).
In the case of `Cn1cc(-c2ccncc2)c(-c2ccc(OCc3ccc4ccccc4n3)cc2)n1`, the “activity change, negative = cytotoxicity” value is -7.47% (inactive).
With `COc1cccc2nc(-c3cccs3)nc(NN3C(=O)C=C(C)C3=O)c12`, the Potency was 1.41 µM (active).
In the case of `CNC(=O)CN1CCC(Oc2cc3c(Nc4cccc(Cl)c4F)ncnc3cc2OC)CC1`, the “activity change, negative = cytotoxicity” value was 4% (inactive).
Turning to `CC(C)c1cc(-c2n[nH]c(=O)n2-c2ccc3c(ccn3C)c2)c(O)cc1O`, the Potency is 0.316 µM (active).
Same read-out and setting: under `CCS(=O)(=O)c1cccc(-c2cc(C(=O)NC3CCN(C)CC3)c(C)c3[nH]c4ncc(C)cc4c23)c1` stands 12.6 µM (active); under `CS(=O)(=O)N1CCN(Cc2cc3nc(-c4cccc5[nH]ncc45)nc(N4CCOCC4)c3s2)CC1`, 2.51 µM (active).

The subject of the next experiment is JEG-3. Described as above. The conditions noted are these: Gynecologic cancer cell panel viability, ATPlite luminescence, 48 h; series mostly up to 57.5 µM; activity change, negative = cytotoxicity: at the top concentration. Summed up: as §1
In the case of `Cc1cnc(Nc2ccc(F)cc2Cl)nc1-c1c[nH]c(C(=O)N[C@H](CO)c2cccc(Cl)c2)c1`, the “activity change, negative = cytotoxicity” value is -16.8% (inactive).
Turning to `C=CC(=O)Nc1cc2c(Nc3ccc(F)c(Cl)c3)ncnc2cc1OCCCN1CCOCC1`, the “activity change, negative = cytotoxicity” value is 2.44% (inactive).
Same read-out and setting: under `COc1cc(C)c(Sc2cnc(NC(=O)c3ccc(CNC(C)C(C)C)cc3)s2)cc1C(=O)N1CCN(C(C)=O)CC1` (configuration not stated) stands -12.4% (inactive).
For `CCOC(=O)C1=C(C)NC2=C(C(=O)CC(C)(C)C2)C1c1ccc(-c2ccccc2)cc1` (configuration not stated), the “activity change, negative = cytotoxicity” value is 2.25% (inactive).
With `CNC(=O)c1ccccc1Nc1nc(Nc2ccc(N3CCOCC3)cc2OC)ncc1Cl`, the “activity change, negative = cytotoxicity” value was 3.34% (inactive).
Still for that read-out and setting: under `COC(=O)C1=C(C)NC(C)=C(C(=O)OCCN2CCN(C(c3ccccc3)c3ccccc3)CC2)C1c1cccc([N+](=O)[O-])c1` (configuration not stated) stands 17.4% (inactive).
On to `CN1CCN(Cc2ccc(NC(=O)Nc3ccc(Oc4cc(NC(=O)C5CC5)ncn4)cc3)cc2C(F)(F)F)CC1`, for which the Potency is 2.82 µM (active).
Turning to `COc1cc2c(Oc3ccc(NC(=O)C4(C(=O)Nc5ccc(F)cc5)CC4)cc3F)ccnc2cc1OCCCN1CCOCC1`, the “activity change, negative = cytotoxicity” value was -25.5% (inactive).
Still for that read-out and setting: under `Nc1nc(Nc2ccc(S(N)(=O)=O)cc2)nn1C(=O)c1c(F)cccc1F` stands 3.67% (inactive).
As for `Cc1[nH]nc2ccc(-c3cncc(OC[C@@H](N)Cc4ccccc4)c3)cc12`, the Potency is 10 µM (active).
With `C=CC(=O)Nc1cccc(Oc2nc(Nc3ccc(N4CCN(C)CC4)cc3)ncc2Cl)c1`, the “activity change, negative = cytotoxicity” value was -14.5% (inactive).
Still for that read-out and setting: under `Cc1cc(N2CCOCC2)cc2[nH]c(-c3c(NC[C@@H](O)c4cccc(Cl)c4)cc[nH]c3=O)nc12` stands -15.7% (inactive).
Still for that read-out and setting: under `CC1(C)CC(=O)c2c(C(F)(F)F)nn(-c3ccc(C(N)=O)c(NC4CCC(OC(=O)CN)CC4)c3)c2C1` (configuration not stated) stands -30.2% (inactive).
On the same count and under the same terms, under `CNC(=O)CN1CCC(Oc2cc3c(Nc4cccc(Cl)c4F)ncnc3cc2OC)CC1` stands 0.448% (inactive); under `O=C(O)c1ccc2c(c1)nc(Nc1cccc(Cl)c1)c1ccncc12`, 25.6% (inactive).
As for `CC(C)c1cc(-c2n[nH]c(=O)n2-c2ccc3c(ccn3C)c2)c(O)cc1O`, the “activity change, negative = cytotoxicity” value is 1.83% (inactive).
Consider `Cc1cc(Nc2cc(N3CCN(C)CC3)nc(Sc3ccc(NC(=O)C4CC4)cc3)n2)n[nH]1`, for which the “activity change, negative = cytotoxicity” value was -5.84% (inactive).
In the case of `CCS(=O)(=O)c1cccc(-c2cc(C(=O)NC3CCN(C)CC3)c(C)c3[nH]c4ncc(C)cc4c23)c1`, the Potency was 8.91 µM (active).
On to `C[C@@H]1COC(Nc2ccc3ncnc(Nc4ccc(OCc5nccs5)c(Cl)c4)c3c2)=N1`, for which the “activity change, negative = cytotoxicity” value was 4.06% (inactive).
On the same count and under the same terms, under `Nc1cccc(-c2cc3c(Oc4cccc(O)c4)ncnc3[nH]2)c1` stands -17.4% (inactive).

The record behind these values is PubChem BioAssay (NCATS).
